In PubChem BioAssay (NCI):
The panel holds about 83,000 compounds, 20% with a hit somewhere; the sample as a whole holds those more often.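 How to read the values: 0–100, growth inhibition (40 = 60% inhibited); 0, no net growth; -100 to 0, cell death (-40 = 40% of starting cells died; -100 = all dead).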 Values without a mark were called inactive. The source made the active and inactive calls.

Each compound was assayed on A498 renal (assay: NCI-60 one-dose screen, 48 h (100 = growth as untreated, 0 = no growth, -100 = all killed)). Conditions: 10 µM unless noted.
Procedure: Growth inhibition of the A498 human tumor cell line is measured as a screen for anti-cancer activity. Cells are grown in 96 well plates and exposed to the test compound for 48 hours. Compounds are tested at a single concentration, which is 10^-5 M for most compounds. The reported endpoint is percent growth (GI% or GIPRCNT), where numbers from 0 - 100% represent growth inhibition, and numbers from -100% - 0 represent cell death. For example, a value of 40 represents 60% growth inhibition. A value of 0 means no net growth occurred over the course of the experiment. A value of -40 indicates 40% of cells at the beginning of the experiment died by the end of the experiment. A value of -100 means all cells are dead at the end of the experiment.
NCI-60 Human Tumor Cell Lines Screen was performed using the standard one-dose NCI protocol, which is described in more detail at https://dtp.cancer.gov/discovery_development/nci-60/default.htm.
Compounds with GIPRCNT values below 10 were considered active. Activity score was based on GIPRCNT using the following formula: […]
Score is 0 for GIPRCNT values of 100 or above, 50 for GIPRCNT values of 0, and 100 for GIPRCNT values of -100.

| Compound | growth |
| --- | --- |
| OC(c1cc2cc(Cl)c(Cl)cc2c2cc(C(F)(F)F)ccc12)C1CCCCN1 (stereo not given) | 48.1% |
| COc1cc2c(cc1-c1c(C)noc1C)ncc1nc(C3CCCC3)n([C@H](C)COC(F)F)c12 | -27.3% (active) |
| COC(=O)c1cccc(NC(=O)c2ccc(-c3cccc(N)c3)o2)c1 | 105% |
| O=S(=O)(Nc1ccc(OC(F)F)cc1)c1ccc(-c2cnc(C3CC3)o2)cc1 | 16.9% |
| CC1=NN(c2nc(-c3ccc(Cl)cc3)c(C#N)c(N3CCOCC3)n2)C(=O)C1 | 58% |
| NC(=NC1C2CC3CC(C2)CC1C3)Nc1ccc(I)cc1 (stereo not given) | -12.5% (active) |
| CCCCCCN(CCCCCC)C(=N)c1ccnc2ccccc12 | 37.2% |
| C=CC(=O)Nc1cccc(-c2nc(SC)nc(Nc3ccccc3OC)c2C#N)c1 | 61.4% |
| Cc1ccccc1COc1ccc(-c2onc(C)c2-c2ccc(Cl)cc2)cc1 | 38.6% |
| CC1CCNC(C)C1 (stereo not given) | 106% |
| O=C1CSC(=S)N1CCc1ccc(O)cc1 | 97% |
| COc1cc2nnc3c4cccnc4[nH]c3c2cc1OC | 106% |
| COc1ccc(C(=O)COc2ccc(/C=C3\Oc4ccc(OC)cc4C3=O)cc2)cc1 | 98.9% |
| CCCc1cc(=O)n2c(C(=O)Nc3ccc(F)cc3)c(C(=O)Nc3ccc(F)cc3)sc2n1 | 139% [30 µM] |
| N#Cc1c(-c2ccc(Cl)cc2)nc(N/N=C/c2cccc(Br)c2)nc1N1CCOCC1 | -10.8% (active) |
| COc1ccc(-c2nn(-c3ccc(Cl)cc3)cc2-c2nc3ccccc3[nH]2)cc1 | 100% |
| O=C(COc1ccc(-c2nc3cc(Cl)c(Cl)cc3[nH]2)cc1)N=Nc1c(O)[nH]c2ccccc12 | -1.56% (active) |
| CCCCC/C(C=C(C#N)C#N)=C/c1ccccc1 | 112% |
| COc1ccc(CN2c3ccccc3Sc3ccccc32)cc1O | 76.4% |
| COc1cccc(NC(=O)c2sc3nc(C)c(C(C)=O)cc3c2N)c1 | 17.2% |

| Compound | growth |
| --- | --- |
| O=C(/C=C/c1cc(CN2CCOCC2)c(O)c2ncccc12)c1cc(CN2CCOCC2)c(O)c2ncccc12 | 32.4% |
| C/C1=C\CC[C@@]2(C)O[C@H]2[C@H]2OC(=O)C(CN3CCN(CC4C(=O)O[C@H]5[C@H]4CC/C(C)=C/CC[C@@]4(C)O[C@@H]54)CC3)[C@@H]2CC1 (stereo not given in full) | 114% |
| CN1CCN(c2ccc3nc(-c4ccc(OCCCCN5CCN(CCCCN6C(=O)c7cccc8cccc(c78)C6=O)CC5)cc4)[nH]c3c2)CC1 | 119% |
| Cc1nc2c3c(-c4ccccc4)c(-c4ccccc4)oc3ncn2n1 | 67.9% |
| COc1ccc(Nc2cc(C)nc(N3CCN(c4ccnc5cc(Cl)ccc45)CC3)n2)cc1 | -1.56% (active) |
| O=C(CCN1C(=O)/C(=C/c2ccc(Cl)cc2)SC1=S)NCCCN1CCOCC1 | 106% |
| COc1ccc(S(=O)(=O)N2CCCCC2)cc1NC(=O)c1[nH]c(C)c2c1CCCCC2=O | -19.2% (active) |
| C=CC(=O)Nc1cccc(-c2nc(SC)nc(NCCc3ccc(OC)c(OC)c3)c2C#N)c1 | 18.5% |
| Cc1cc2nc3[nH]c4ccccc4c3nc2cc1C | 121% |
| CS(=O)(=O)c1ccc(-n2nc(-c3ccc(Br)cc3)c3ccccc3c2=O)cc1 | 81.3% |
| O=S(=O)(Nc1ccc(Cl)c(F)c1)c1ccc(-c2cnc(C3CC3)o2)cc1 | -16.1% (active) |
| Cc1ccc(NS(=O)(=O)c2ccc(-c3cnc(C4CC4)o3)cc2)cc1C | -15.8% (active) |
| O=C1Nc2c(ccc(Cl)c2Cl)/C1=C\c1ccc(C(F)(F)F)cc1 | 102% |
| O=C(CN1C(=O)/C(=C/c2ccc(Cl)cc2)SC1=S)NCCCN1CCOCC1 | 104% |
| CC(=O)OCCC/C(=C/c1cc2ccccc2c2ccccc12)[N+](=O)[O-] | -80.1% (active) |
| N#Cc1c(N)n(CCNC(=O)c2ccccc2)c2nc3ccccc3nc12 | 135% |
| Clc1ccc2c(NCCCCNc3nc(N4CCOCC4)nc4ccccc34)ccnc2c1 | 90.4% |
| O=[N+]([O-])c1ccc(Nc2nc(NCCN3CCOCC3)ncc2[N+](=O)[O-])cc1 | 79.1% |
| O=CNc1ccc2c(c1)Cc1cccc(NC=O)c1-2 | 105% |
| COc1cccc(-c2nc(SCC(=O)Nc3ccc(C(=O)/C=C/c4ccc(OC)c(OC)c4)cc3)[nH]c(=O)c2C#N)c1 | 97.2% |
